Compound activity: PubChem, Broad Institute
Tgondii IFNg – T. gondii growth inhibition under IFN-gamma; activity change, negative = inhibition, % (test concentration not listed); actives 3.8% (n = 69,000); Toxoplasma gondii growth in IFN-gamma-treated host cells; stronger effect = lower value; AID 1259416; in the data active means activity change below about -70%, passing the limit was not always enough;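 further: host cells are HeLa cells infected with Toxoplasma gondii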
The depositor's hits bear a star; i = inactive; ! = a repeat was not active. The full list was thinned out, with hits kept by preference.

SMILES	Tgondii IFNg
C[C@H](CO)N1C[C@H](C)[C@H](CN(C)C(=O)Nc2ccc(C(F)(F)F)cc2)Oc2ccc(NS(=O)(=O)c3ccc(Cl)cc3)cc2CC1=O	4.6
Cc1ccc(S(=O)(=O)N2CCn3cnc(COCC4CC4)c3C2)cc1	-1.5
COc1ccc(CCNc2cnn(-c3ccccc3)c(=O)c2Cl)cc1OC	-82.8*
O=C(O)c1cccnc1CN(Cc1ccsc1)C1CC1	-32.5
CN(C)CCN(Cc1cccs1)S(=O)(=O)c1ccc2[nH]c(=O)ccc2c1	360.9
Cc1cccc(CN2CC3(CCN(Cc4cn(C)nc4C)CC3)CC2=O)n1	-6.0
CC(C)(C)NC[C@H](O)COc1ccccc1C1CCCC1	16.3
COc1ccc(CN(CCN(C)C)c2ncccn2)cc1	14.7
Cc1noc(C)c1C(=O)Nc1ccc(Sc2ccccc2)nc1Sc1ccccc1	-88.8*
Cc1cc2nc(C)c(CCC(=O)O)c(C)n2n1	-64.1
Cc1cccc2c(CC(C)NC(=O)CN3C(=O)NC4C3N(C)C(=O)N4C)c[nH]c12 (stereo not given)	20.3
Cc1ccc(NC(=O)Nc2ccc(-c3nc(-c4ccccc4)co3)cc2)cc1Cl	23.8
Cc1ccccc1-c1ncc(CN(C)Cc2cccc3ncccc23)cn1	-88.6*
CN1CCCC1CCNC(=O)CC(=O)Nc1ccc(F)c(Cl)c1 (stereo not given)	-47.0
O=C(NC1CCC1)[C@H]1C[C@H]2CN(Cc3ccc(Cl)cc3)C[C@H]1O2	-93.3*
COc1cccc(-c2nc3c(s2)CN(C(=O)Nc2ccc(OC)c(OC)c2)CC3)c1	19.0
CC1CCCCN1S(=O)(=O)c1ccc2c(c1)CCC(=O)N2CC(=O)NCc1ccc2c(c1)OCO2 (stereo not given)	-23.7
O=C(Cn1ncc2c(N3CCN(c4ccccn4)CC3)ncnc21)Nc1ccc(Br)cc1	-15.0
O=Nc1c(-c2c(O)[nH]c3ccccc23)[nH]c2ccccc12	-84.5*
Cn1c(CN2CCCCC2)nc2cc(NC(=O)COc3ccc4c(c3)OCO4)ccc21	-12.0
CN1C[C@H](NC(=O)c2c[nH]n3ccnc23)C[C@H]1CO	2.5
Cc1ccc(-c2nc(Cn3nnc(-c4nc(-c5cccc(Br)c5)no4)c3C)c(C)o2)cc1	6.4
NC1(C(=O)O)CCN(Cc2ccc3c(c2)OCCO3)C1 (stereo not given)	-1.2
C=CCNc1nc(NCC=C)nc(N2CCN(C(c3ccc(F)cc3)c3ccc(F)cc3)CC2)n1	-71.6*
COc1cc2c(cc1OC)C(C)=NC1(CCCCC1)C2	24.1
SMILES	Tgondii IFNg
O=C(O)c1cc([N+](=O)[O-])ccc1NCCCc1ccccc1	29.6
COCc1ncc(CN2CCC(O)(c3ccccc3C)C2)cn1 (stereo not given)	-49.8
Cc1c(C(=O)N2CCC(C3Nc4ccccc4S(=O)(=O)N3)CC2)[nH]c2c1C(=O)CCC2 (stereo not given)	-8.5
CCc1nc(OCC(=O)NCc2ccc(C)cc2)c2ccccc2n1	-4.9
COc1ccc(OC)c(CNC(=O)c2nc(Nc3cccc(C)c3)c3ccccc3n2)c1	-74.1*
CC(O)c1cccc(-c2cc(NC3CCNCC3)nc3[nH]ccc23)n1 (stereo not given)	-92.6*
CCOc1cccc(C2c3[nH]c4ccccc4c3CCN2C(=O)c2ccc3c(c2)OCO3)c1 (stereo not given)	i
COc1ccc(-c2nc(C)c(CCNS(=O)(=O)c3ccccc3F)s2)cc1OC	i
O=C(C1CC=CC1)N1CC[C@H](O)[C@@H]1Cc1ccncc1	-36.7
O=C(c1cn[nH]c1-n1cnnn1)N1CCCC(CCc2ccc(F)cc2)C1 (stereo not given)	-13.0
CN(C)[C@@H]1CCN(C(=O)c2ccc[nH]2)[C@H]1Cc1cccnc1	23.0
Cc1nc(CN2CCOCC3(CN(CCO)CCO3)C2)cs1 (stereo not given)	0.7
c1ccc(Cc2nc(CCc3cccnc3)n[nH]2)cc1	4.5
Clc1ccccc1CSc1nc2ccccc2[nH]1	-37.1
Cc1ccc2[nH]c3c(c2c1)CCNC31C(=O)Nc2ccccc21 (stereo not given)	36.0
O=C(CSc1nc2c(c(=O)n1-c1ccccc1)SCC2)Nc1ccc(-c2ccccc2)cn1	-72.7*
Cc1oc(-c2ccc(NC(=O)c3ccccc3)cc2)nc1Cn1cccn1	20.2
c1cc2c(cc1-c1csc(-c3ccc4c(c3)OCCO4)n1)OCCO2	57.7
Cn1nc(C(F)(F)F)c(-c2ccc(Br)cc2)c1NC(=O)C1CCC1C(=O)O (stereo not given)	-10.4
Cc1cc(-c2onc(C)c2C(=O)Oc2ccc(Cl)cc2)no1	-30.3
Cc1nnc(SCC(=O)N2CCc3[nH]c4ccc(F)cc4c3C2)o1	-6.9
CCc1ccc(CNC2CCc3c(ccc(=O)n3CCOC)C2)o1 (stereo not given)	0.3
O=C(Nc1ccc(Oc2c(F)c(F)c(F)c(F)c2F)cc1)OC1CCN2Cc3ccccc3N=C12 (stereo not given)	-98.8*
CCCCCOC(=O)Nc1nc(=O)n([C@@H]2O[C@H](C)[C@@H](O)[C@H]2O)cc1F	-53.3
O=C(O)CCn1c(=O)sc2ccccc21	6.7
SMILES	Tgondii IFNg
CCC(C)NCCOc1ccc(C(C)(C)c2ccccc2)cc1 (stereo not given)	-7.2
CCOc1ccc(S(=O)(=O)NCCc2sc(-c3ccccc3)nc2C)cc1	23.9
CC1CC(N(C(=O)c2ccc3c(c2)OCO3)c2ccccc2)c2ccccc2N1 (stereo not given)	-96.2*
Cc1ccc(S(=O)(=O)N2[C@@H]3CNC[C@H]2C3c2ccc(/C=C/c3ccccc3)cc2)cc1 (stereo not given in full)	-43.9
CN(Cc1ccc(-n2ccnc2)cc1)Cc1ncc[nH]1	-15.2
COCCN1CC2(CCN(C(=O)c3cc(C)oc3C)CC2)C2(CCN(C)C2=O)C1 (stereo not given)	47.2
O=c1oc2ccccc2cc1-c1csc(-c2ccccc2Cl)n1	5.6
COc1ccccc1-c1nc(Cc2noc(-c3ccccn3)n2)c(C)o1	28.0
Cc1ccc(-c2nc(Cn3nnc(C(=O)NCc4ccco4)c3C)c(C)o2)cc1	-0.3
Cc1ccc(-c2nc(C)c(CCNC(=O)c3ccccc3)s2)cc1	i
O=C(NCCc1csc(-c2ccc(Cl)cc2)n1)c1cccs1	-79.2*
Cc1nc(C2CCCCN2C(=O)c2ccccc2)ncc1C(=O)N1CCCCC1 (stereo not given)	-45.0
CO[C@@H]1CN(C)C(=O)c2cc(NC(=O)c3ccc(Oc4ccccc4)cc3)ccc2OC[C@@H](C)NC[C@@H]1C	-115.4*
COc1ccc(C(=O)N2CCc3c([nH]c4ccccc34)C2c2ccc(F)cc2)cc1 (stereo not given)	-130.0*
Cc1ccc(N2CC3(CCN(Cc4cncn4C)C3)CC2=O)cc1 (stereo not given)	-8.4
CC(C)(C)NC(=O)[C@@H]1CCCC[C@@H]1C(=O)NCCSc1ncn[nH]1	7.4
Cc1nc(CN2CCN(C(=O)CC(=O)Nc3ccc(F)c(Cl)c3)CC2)cs1	-8.2
C#CCN(Cc1nc(-c2cccc(OC)c2OC)oc1C)C1CCCCC1	-5.5
CCN1c2cc(C)ccc2-n2cccc2C12CCN(C(=O)Nc1ccccc1OC)CC2	-88.2*
Cc1cc(C)c2nc(NC(=O)c3ccc(C4CCCN(S(C)(=O)=O)C4)nc3)sc2c1 (stereo not given)	-58.4
Cc1ccc(C2c3[nH]c4ccccc4c3CCN2C(=O)c2ccc(F)cc2)cc1 (stereo not given)	i
CCCN(C(=O)c1ccc(OC)cc1)C1(C(=O)NCc2ccccc2)CCN(C(C)=O)CC1	55.4
C=CCNC(=O)[C@@H]1CCCC[C@@H]1C(=O)N1CCN(CCC)CC1	-4.7
